The source of these data is publication PMC4336329 (PLoS ONE, 2015).

Out of some 310,000 compounds screened, about 14,000 (4.5%) showed an effect of 50% or more. The effect is printed as a negative number. This excerpt belongs to a sample that is enriched for strong results.
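Also: peak tail current of the secondary pulse compared with the same well before compound.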

The target in this experiment is human ether-à-go-go-related gene (hERG) potassium channel (human, UniProt Q12809). Put plainly: primary screen, population patch clamp on CHO cells stably expressing hERG; higher = less effect of the substance.
Sequence of human ether-à-go-go-related gene (hERG) potassium channel (Q12809 whole entry, looked up): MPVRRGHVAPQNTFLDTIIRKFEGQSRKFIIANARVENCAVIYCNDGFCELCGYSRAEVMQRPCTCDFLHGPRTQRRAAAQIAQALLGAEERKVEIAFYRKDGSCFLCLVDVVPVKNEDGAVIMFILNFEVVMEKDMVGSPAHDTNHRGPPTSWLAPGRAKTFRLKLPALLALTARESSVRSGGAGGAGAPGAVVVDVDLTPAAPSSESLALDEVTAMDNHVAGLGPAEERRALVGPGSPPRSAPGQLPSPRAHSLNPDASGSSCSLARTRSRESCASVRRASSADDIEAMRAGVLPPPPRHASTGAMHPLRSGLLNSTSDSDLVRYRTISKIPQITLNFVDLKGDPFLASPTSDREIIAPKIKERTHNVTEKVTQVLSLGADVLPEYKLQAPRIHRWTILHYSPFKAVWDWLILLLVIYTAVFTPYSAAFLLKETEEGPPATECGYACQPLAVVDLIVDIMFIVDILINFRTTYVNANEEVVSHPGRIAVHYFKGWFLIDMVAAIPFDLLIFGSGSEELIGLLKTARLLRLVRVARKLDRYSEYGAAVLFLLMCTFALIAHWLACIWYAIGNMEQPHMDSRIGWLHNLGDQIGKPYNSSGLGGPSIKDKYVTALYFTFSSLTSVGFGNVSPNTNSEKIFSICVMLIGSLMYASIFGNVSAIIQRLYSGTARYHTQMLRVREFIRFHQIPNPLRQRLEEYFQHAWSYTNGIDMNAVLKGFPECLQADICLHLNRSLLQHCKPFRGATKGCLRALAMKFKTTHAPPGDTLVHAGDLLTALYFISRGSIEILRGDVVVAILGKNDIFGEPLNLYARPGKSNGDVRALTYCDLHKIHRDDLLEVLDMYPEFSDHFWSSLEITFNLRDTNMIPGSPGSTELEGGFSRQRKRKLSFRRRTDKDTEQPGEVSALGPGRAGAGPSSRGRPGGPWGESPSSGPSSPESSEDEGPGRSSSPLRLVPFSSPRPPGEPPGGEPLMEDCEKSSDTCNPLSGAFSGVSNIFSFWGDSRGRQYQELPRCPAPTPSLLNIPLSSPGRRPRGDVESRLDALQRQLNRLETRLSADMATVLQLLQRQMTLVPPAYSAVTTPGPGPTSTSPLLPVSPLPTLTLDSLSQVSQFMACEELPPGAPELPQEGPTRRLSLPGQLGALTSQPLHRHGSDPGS
Turning to `CCOC(=O)CN(C(=O)CNC(=O)c1ccco1)C(C(=O)NC1CCCCC1)c1cccnc1` (stereo not shown), the “hERG current change (%, negative = inhibition) at 10uM” value was 12.2%.
With `NC(=O)c1ccc(NCc2ccco2)c([N+](=O)[O-])c1` the figure was 6.16%.
As for `O=C(NNC(=O)c1cccs1)c1ccc(Cl)c([N+](=O)[O-])c1`, the “hERG current change (%, negative = inhibition) at 10uM” value amounted to -6.26%.
As to `O=C1CN(C(=O)COC(=O)CNC(=O)c2ccc(Cl)cc2)c2ccccc2N1`, the “hERG current change (%, negative = inhibition) at 10uM” value is given as -6.75%.
Take `Cn1c(=O)[nH]c(=O)c2c1nc(CN1CCOCC1)n2Cc1ccccc1`: the “hERG current change (%, negative = inhibition) at 10uM” value worked out at -15.7%.
The figure for `Cn1ncc(Br)c1C(=O)NC1CCCC1` is 24.1%; for `O=C(c1ccc(-n2cnnn2)cc1)N1CCN(C(c2ccccc2)c2ccccc2)CC1` it is -64.7%; for `O=C(N/N=C\c1ccccn1)c1ccccc1O` it is 11%.
As for `CCOC(=O)C1CCCN(C(=O)COc2ccccc2O)C1` (stereo not shown), the “hERG current change (%, negative = inhibition) at 10uM” value was determined as -1.94%.
Turning to `Cc1cccc(-c2nnc3n2N=C(c2ccccc2Br)CS3)c1`, the “hERG current change (%, negative = inhibition) at 10uM” value is -14.4%.
As for `COCCCNC(=O)COc1ccc(Br)cc1Cl`, the “hERG current change (%, negative = inhibition) at 10uM” value is given as -7.88%.
With `CCCCNC(=S)Nc1ccc2nc3n(c(=O)c2c1)CCCCC3`, the “hERG current change (%, negative = inhibition) at 10uM” value is -43.6%.
The figure for `CCn1c(N2CCN(Cc3ccc([N+](=O)[O-])cc3)CC2)nc2ccccc21.Cl` is -74.7%; for `CCOc1ccc(N(CC(=O)NCc2ccc(Cl)cc2)S(=O)(=O)c2ccccc2)cc1` it is 20.4%.
With `Cc1ccc2c(c1)C1CN(C)CCC1N2C(=O)COc1ccc(N(C)C(=O)c2ccccc2)cc1` (stereo not shown) the figure was -11.6%; with `COc1cc2c(cc1NC(=O)CSc1nc3ccc(C)cc3[nH]1)oc1ccccc12`, 7.65%; with `CC(=O)c1cccc(NC(=O)/C(=C/c2ccco2)NC(=O)c2ccco2)c1`, -18.6%.
With `COc1cccc(C(=O)OCn2nnc3ccccc3c2=O)c1`, the “hERG current change (%, negative = inhibition) at 10uM” value amounted to 0.671%.
Regarding `O=C(c1ccc(Cl)s1)N1CCCC(N2CCN(c3ccc(F)cc3)CC2)C1` (stereo not shown), the “hERG current change (%, negative = inhibition) at 10uM” value is given as -70.1%.
In the case of `CCOc1ccc(/C=C2\SC(=S)N(CCC(=O)O)C2=O)cc1`, the “hERG current change (%, negative = inhibition) at 10uM” value is on record as 3.03%.
Turning to `COc1ccc(C(=O)N/C(=C/c2ccc(Cl)cc2)C(=O)Nc2ccc(C(=O)O)cc2)cc1`, the “hERG current change (%, negative = inhibition) at 10uM” value is given as 11.4%.
Consider `CN1C(=O)CSC1=NCC12CC3CC(CC(C3)C1)C2`, for which the “hERG current change (%, negative = inhibition) at 10uM” value was -19.6%.
With `COCCCNC(=O)CSc1nc2cc(C(=O)NCCOC)ccc2c(=O)n1Cc1ccc2c(c1)OCO2`, the “hERG current change (%, negative = inhibition) at 10uM” value is listed as -4.37%.
Take `O=C1N(CC(=O)N2CCc3ccccc32)CCN1Cc1ccc(Cl)cc1`: the “hERG current change (%, negative = inhibition) at 10uM” value is -11.8%.
With `O=C(NC1CCCCC1)c1cc(-c2ccc(O)cc2)on1` the figure was 0.886%; with `CN(C)S(=O)(=O)c1ccc(C(=O)NCC2(N3CCCCC3)CCCCC2)cc1`, -1.46%; with `COC(C(=O)Nc1ccc(S(=O)(=O)Nc2c(C)cccc2C)cc1)c1ccccc1` (stereo not shown), -74.6%.
The figure for `Cc1ccnn1CCC(=O)N1CCCC(N2CCN(c3cccc(Cl)c3)CC2)C1` (stereo not shown) is -30.3%; for `O=C(CCCC1=NS(=O)(=O)c2ccccc2N1)N1CCN(c2ccc(Cl)cc2)CC1` it is -61.1%; for `O=C(N/C(=C\c1ccccc1)C(=O)N1CCCCC1)c1ccc(Br)o1` it is 15.8%.
Take `Cc1ccc2nc(N3C(=O)C(O)=C(C(=O)c4ccco4)C3c3ccc(C)o3)sc2c1.O=C(O)C(=O)O` (stereo not shown): the “hERG current change (%, negative = inhibition) at 10uM” value stood at 1.65%.
With `CCOC(=O)[C@H]1[C@H]2COc3ccc(OC)cc3[C@@H]2N2C(=O)CN(Cc3ccc(F)cc3)C(=O)[C@@]12C`, the “hERG current change (%, negative = inhibition) at 10uM” value was -26.5%.
With `COc1ccc(-c2[nH]ncc2CN2CCC(c3ccncc3)CC2)cc1F` the figure was -62.7%; with `Cc1nc2cc(F)ccc2n1C1CCN(S(=O)(=O)c2ccccc2)CC1`, -48.6%; with `COc1ccc(C(=O)Nc2ccccc2C(=O)N2CCCCCC2)cc1OC`, -10.5%.
With `COc1cc(OC)cc(-c2c(-c3cccs3)c3cc(-c4ccc(OC)c(F)c4)ccc3n2C)c1` the figure was 12.3%; with `COc1ccc(SC[C@H](Cc2ccccc2)N2CC[C@@H](NC(=O)OCc3ccccc3)CCC2=O)cc1`, -10.2%; with `Cc1cc(F)ccc1N1CCC(N2CCN(CCC(C)C)C(CCO)C2)CC1` (stereo not shown), -63.5%.
Consider `Cc1cc(C)n(-c2ccc(C(=O)Nc3ccc(S(=O)(=O)N(C)C)cc3)cc2)n1`, for which the “hERG current change (%, negative = inhibition) at 10uM” value came to -40.8%.
With `O=C(O)c1ccccc1-c1ccccc1C(=O)NCc1ccccc1Cl` the figure was -37.6%; with `Cc1ccc(C(=O)OCC(=O)Nc2cccc(S(=O)(=O)NC3=NCCCCC3)c2)c(C)c1`, -15.4%; with `O=C(CN(Cc1ccc(F)cc1)C(=O)c1csnn1)NCc1ccc2c(c1)OCO2`, -64.5%.
For the molecule `CCOc1ccc2[nH]c3c(NCCOC)ncnc3c2c1`, the “hERG current change (%, negative = inhibition) at 10uM” value was found to be -9.5%.
For the molecule `COc1cccc(C(=O)/C=C/Nc2ccc(S(=O)(=O)Nc3nc(C)cc(C)n3)cc2)c1`, the “hERG current change (%, negative = inhibition) at 10uM” value is listed as -1.4%.
`COc1ccccc1NC(=O)CSc1ccc2nnc(-c3cccnc3)n2n1`: the “hERG current change (%, negative = inhibition) at 10uM” value is -57%.
Regarding `COc1ccc(Nc2nccc(-c3ccc(C#N)cc3)n2)cc1`, the “hERG current change (%, negative = inhibition) at 10uM” value is on record as 1.36%.
In the case of `Cc1cc(OCC#N)nc(N)n1`, the “hERG current change (%, negative = inhibition) at 10uM” value amounted to 3.69%.
For the molecule `O=C(NCc1ccncc1)C(=O)NCC1OCCCN1S(=O)(=O)c1cc(F)ccc1F` (stereo not shown), the “hERG current change (%, negative = inhibition) at 10uM” value is 4.86%.
With `CC(CC(=O)N1CCN(c2ccccc2)CC1)S(=O)(=O)c1ccc2c(c1)NC(=O)CS2` (stereo not shown), the “hERG current change (%, negative = inhibition) at 10uM” value is reported as -34.6%.
In the case of `Cc1ccc2c(c1)C1CN(C)CCC1N2CC(=O)N(C)c1ccccc1` (stereo not shown), the “hERG current change (%, negative = inhibition) at 10uM” value is recorded as 6.34%.
With `CCOC(=O)c1c(NC(=O)CSc2ncccn2)sc2c1CC(C)(C)NC2(C)C`, the “hERG current change (%, negative = inhibition) at 10uM” value was -55.9%.
On to `CCOc1ccc(-c2nc(N)ncc2Oc2cccc(OC)c2)c(O)c1`, for which the “hERG current change (%, negative = inhibition) at 10uM” value is reported as 6.7%.
Consider `C=CCn1c(-c2cccnc2Cl)nc2ccccc21`, for which the “hERG current change (%, negative = inhibition) at 10uM” value worked out at 8.48%.
Turning to `O=C(c1cc2nc(-c3ccccc3)cc(-c3ccccc3)n2n1)N1CCCC1`, the “hERG current change (%, negative = inhibition) at 10uM” value is given as 9.99%.
With `Cc1ccc(/C=C/C(=O)Nc2cccc(S(=O)(=O)N3CCOCC3)c2)o1` the figure was -19.9%; with `C=CCn1c(SCC(=O)Nc2ccc(O)cc2)nc2sc(CC)cc2c1=O`, -62.5%.
With `Cc1cc(=O)n2nc(N3CCCC(C(=O)NC4CCCCC4C)C3)sc2n1` (stereo not shown) the figure was 9.32%; with `Cc1ccc(C(C)C)c(OCC(=O)N2CCN(CC(=O)N3CCOCC3)CC2)c1`, 1.81%.
Regarding `CCC(=O)Nc1ccc(NC(=S)NC(=O)c2cc3ccccc3o2)cc1`, the “hERG current change (%, negative = inhibition) at 10uM” value is reported as 7.15%.
As to `CC(C)n1nnc2ccccc2c1=O`, the “hERG current change (%, negative = inhibition) at 10uM” value is on record as 10%.
In the case of `Cc1ccccc1N1C(=O)NC(=O)/C(=C\c2cc(C)n(C)c2C)C1=O`, the “hERG current change (%, negative = inhibition) at 10uM” value was -3.79%.
Take `COc1ccc(S(=O)(=O)Cc2ccc(C(=O)N3CCCC3)o2)cc1`: the “hERG current change (%, negative = inhibition) at 10uM” value is reported as 1.74%.
As to `Cc1ccc(NC(=O)COC(=O)Cn2c(C)csc2=O)cc1C`, the “hERG current change (%, negative = inhibition) at 10uM” value turned out to be 2.05%.
Turning to `COc1ccc(C(=O)N2CCC(n3c(C)nc4cc(F)ccc43)CC2)cc1`, the “hERG current change (%, negative = inhibition) at 10uM” value was -73.4%.
Turning to `Cc1ccc2cc(CCNC(=O)c3ccc4c(c3)OCO4)c(=O)[nH]c2c1C`, the “hERG current change (%, negative = inhibition) at 10uM” value is 4.17%.
Take `CC1=NN(C(=O)Cc2ccc([N+](=O)[O-])cc2)C(O)(C(F)(F)C(F)(F)F)C1` (stereo not shown): the “hERG current change (%, negative = inhibition) at 10uM” value came out at -12.4%.
Take `COc1cc(OC)c(C(=O)NC2CCCCCC2)cc1OC`: the “hERG current change (%, negative = inhibition) at 10uM” value is reported as -3.27%.
Consider `Cc1ccccc1NC(=O)NC1(C(=O)NCC2CCCO2)CCCCC1` (stereo not shown), for which the “hERG current change (%, negative = inhibition) at 10uM” value is listed as 17.5%.
Take `CC(=O)c1cccc(CN2CCC(C(=O)Nc3ccc(-c4cccc(C)c4)cc3)CC2)c1`: the “hERG current change (%, negative = inhibition) at 10uM” value is 2.59%.
Take `COc1ccc(N2C(=O)CCC(C(=O)Nc3ccccn3)C2c2ccc(OC)c(OC)c2)cc1` (stereo not shown): the “hERG current change (%, negative = inhibition) at 10uM” value is recorded as 8.15%.
For the molecule `O=C(CC1C(=O)NCCN1Cc1cccc(Oc2ccccc2)c1)NCCc1cscn1` (stereo not shown), the “hERG current change (%, negative = inhibition) at 10uM” value worked out at 8.01%.
For the molecule `Cc1ccc(S(=O)(=O)N2N=C3CCCCC3C2(O)C(F)(F)F)cc1` (stereo not shown), the “hERG current change (%, negative = inhibition) at 10uM” value came out at 4.99%.
Regarding `CCCCOc1nc2ccccc2nc1NS(=O)(=O)c1ccc(F)cc1`, the “hERG current change (%, negative = inhibition) at 10uM” value was -5.01%.
`CCCc1cc(C(=O)NC(C)C2CCCO2)cs1` (stereo not shown): the “hERG current change (%, negative = inhibition) at 10uM” value is 7.72%.
Consider `COc1ccccc1C(=O)Nc1ccnn1C1CCN(Cc2cn(C)c3ccccc23)CC1`, for which the “hERG current change (%, negative = inhibition) at 10uM” value is reported as -83.6%.
On to `Cc1cc(NC(=O)CSc2nc3ccccc3c(=O)n2CCCC(=O)NCc2ccccc2)n[nH]1`, for which the “hERG current change (%, negative = inhibition) at 10uM” value came to -8.72%.
With `CCCCCn1c(SCCC(C)C)nc2c1c(=O)[nH]c(=O)n2C` the figure was -11.9%; with `O=C(CCc1ccccc1Cl)NC1CCCN(c2ccc(C(F)(F)F)cn2)C1` (stereo not shown), 13.4%; with `CCCCNC(=O)c1cn(C)c2ccc(S(=O)(=O)N3CCCC3)cc2c1=O`, 12.6%.
`CCCn1cnc2cc(NCc3ccccn3)ccc21`: the “hERG current change (%, negative = inhibition) at 10uM” value is -18.8%.
Regarding `N=c1n(-c2ccccc2)c(O)cc(=O)n1-c1ccccc1`, the “hERG current change (%, negative = inhibition) at 10uM” value is -6.28%.
The figure for `CCOC(=O)c1[nH]c2ccccc2c1N=C(C)N(CC)CC` is -54.7%; for `O=C(c1ccccc1)c1c[nH]c(C(=O)NCCCn2ccnc2)c1` it is 5.27%.
Regarding `Cc1ccc(NC(=O)CCCCCN2C(=O)[C@@H]3Cc4ccccc4CN3C2=O)cc1`, the “hERG current change (%, negative = inhibition) at 10uM” value came out at -12.1%.
For `O=C(COC(=O)c1ccccc1Oc1ccccc1)NCc1ccco1`, the “hERG current change (%, negative = inhibition) at 10uM” value was -19.1%.
